Compound activity deposited in PubChem by several laboratories.
Bim-Mcl-1: disrupts Bim peptide binding to human Mcl-1; inhibition, % at 10 µM; Bead-based flow cytometry, Bim peptide-Mcl-1 binding; hit rate 0.1% among 190,000; Q07820; in the data active = inhibition above about 40%;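 also: 0% = no compound tracer wells and 100% = peptide blocker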
Target sequence (Q07820 whole entry, looked up): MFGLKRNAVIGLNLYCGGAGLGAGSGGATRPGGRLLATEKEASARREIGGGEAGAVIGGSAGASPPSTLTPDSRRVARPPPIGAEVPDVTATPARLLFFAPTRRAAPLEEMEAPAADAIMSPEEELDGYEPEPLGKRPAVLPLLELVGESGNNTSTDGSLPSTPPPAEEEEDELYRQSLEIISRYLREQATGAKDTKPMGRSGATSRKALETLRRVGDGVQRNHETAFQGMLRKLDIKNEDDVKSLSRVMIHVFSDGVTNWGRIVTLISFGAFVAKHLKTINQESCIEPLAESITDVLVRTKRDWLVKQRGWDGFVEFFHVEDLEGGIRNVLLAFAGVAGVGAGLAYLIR
14-3-3 Bad inh: disrupts binding of bovine 14-3-3 zeta to phospho-Bad peptide; P63103; TR-FRET 14-3-3zeta/Dy647-pBad peptide displacement, 1 h; inhibition, % at 21.7 µM; hit rate 0.71% among 220,000;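 active = inhibition above about 70%, limit read from the data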;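 also: 0% = full 14-3-3 plus peptide FRET controls and 100% = background without 14-3-3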
Target sequence (P63103 whole entry, looked up): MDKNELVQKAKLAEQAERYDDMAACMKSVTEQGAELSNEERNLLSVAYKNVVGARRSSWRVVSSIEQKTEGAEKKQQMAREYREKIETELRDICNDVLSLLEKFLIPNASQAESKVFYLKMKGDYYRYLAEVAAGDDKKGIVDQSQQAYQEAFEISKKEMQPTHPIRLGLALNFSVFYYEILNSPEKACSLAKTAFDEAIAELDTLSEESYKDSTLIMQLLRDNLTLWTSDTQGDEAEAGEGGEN
Mcl1 Bid PPI: disrupts binding of human Mcl-1 to Bid peptide. Q07820. TR-FRET Mcl-1/Bid-Dy647 peptide binding, 1536-well. inhibition, % at 21.7 µM. hit rate 0.97% among 220,000;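 active = compounds that cut the binding signal by more than half at the single screening dose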;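 also: His-tagged Mcl-1 with europium anti-His antibody binding Bid BH3 peptide; 0% = Mcl-1 plus peptide wells and 100% = peptide-only wells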
Mcl1-Noxa inh: Mcl-1/Noxa interaction inhibition; Q07820; TR-FRET Mcl-1/Noxa peptide binding, 2 h; inhibition, % at 21.7 µM; hit rate 1.5% among 220,000; AID 1022;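 active = compounds that cut the protein-peptide binding signal by more than 50% relative to plate controls in a single-dose test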;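 also: His-tagged Mcl-1 with rhodamine Noxa BH3 peptide and terbium anti-His antibody; 0% = Mcl-1 plus Noxa peptide wells and 100% = peptide-only wells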
MCL1 BIM primary: inhibitors of human MCL1 binding to BIM-BH3 peptide. Q07820. GST-MCL1 / FITC-Bim-BH3 fluorescence polarization. hit rate 0.68% among 320,000. inhibition, % at 10.9 µM;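 active = inhibition above the mean inhibition of all tested compounds plus 3 SD, set per campaign, cut at about 40% in these data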;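 also: 0% = DMSO wells and 100% = unlabeled Bim-BH3 peptide control; higher means more loss of mP so more displacement of Bim peptide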
Starred values were filed as active, the others as inactive; nt = not tested or not shown; ! = not confirmed by another sample; [ ] = remark or other dose. Shown are actives, neighbours in structure and some others; about 2.5% of the full set was active somewhere.

SMILES	Bim-Mcl-1	14-3-3 Bad inh	Mcl1 Bid PPI	Mcl1-Noxa inh	MCL1 BIM primary
O=C(NCc1ccco1)/C(=C/c1cccnc1)NC(=O)c1cccc(Br)c1	-1	77*[fluorescence artefact?]	-2	-4	2
O=C(Nc1ccc(CN2CCOCC2)cc1)c1ccc(-c2cccc(Cl)c2)o1	-3	32	-30	-8	4
CCn1c2ccccc2c2cc(NC(=O)c3ccco3)ccc21	-7	91*	19	20	1
COc1ccc(-c2n[nH]c(=S)n2-c2ccc3c(c2)OCCO3)cc1	-3	-4	-52	45	-13
CCCCCCCCCCCCCCCCn1cc[n+](CC(C)=O)c1	-1	98*	59*	42	nt
Fc1cccc(NC(=S)NNc2c3ccccc3nc3ccccc23)c1	1	-13	-19	80*	nt
CC(=Nc1ccccc1)C1=C(O)CCCC1=O	11	-1	-9	10	8
CC1(C)C(c2cccs2)=[N+]([O-])C2(CCCCC/C2=N\O)N1O (configuration not stated)	-1	-1	57*	-8	-14
Cn1cc(CN2CCCC(CO)(Cc3cccc(Cl)c3)C2)cn1 (configuration not stated)	-3	-3	-33	68*	0
CC(=O)Nc1ccc2nc(NC(=O)c3cccs3)sc2c1	nt	-2	-47	14	7
CCOC(=O)c1ccc(S(=O)(=O)N2CCNCC2)cc1	-7	4	54*	11	8
O=[N+]([O-])c1cc(F)c2cccnc2c1O	nt	-12	-109	-30	-6
CCOc1ccccc1C(=O)NC1CC2CCCC(C1)N2C1CC1 (configuration not stated)	42*	-11	2	7	-9
Cc1c2cnn(CC(=O)Nc3c(F)c(F)cc(F)c3F)c(=O)c2c(C)n1Cc1ccccc1F	-6	17	-57	49	41*
COC(=O)Nc1nc2ccc(SC(C)C)cc2[nH]1	nt	nt	nt	nt	3
COc1ccc(C(c2nnnn2C2CCCC2)N2CCN(C(=O)c3ccco3)CC2)cc1OC (configuration not stated)	nt	nt	nt	nt	-5
CC(=O)NC(=S)Nc1ccc(NC(=S)NC(=O)/C=C/c2ccco2)cc1	nt	32	44	66*	2
COC(=O)[C@H]1[C@H]2C[C@@H]3c4[nH]c5cc(OC)ccc5c4CCN3C[C@H]2C[C@@H](OC(=O)c2cc(OC)c(OC)c(OC)c2)[C@@H]1OC	nt	nt	nt	nt	-7
N#Cc1ccc(CO/N=C/c2ccccc2)cc1	0	-4	89*	-4	-4
Nc1cc2sc(-c3ccc(C(=O)O)cc3)nc2cc1Cl	-8	2	-49	43	8
Cc1ccc(Cn2c(=S)[nH]c3ccc(N4CCOCC4)cc3c2=O)o1	3	10	-4	73*	22
CCOC(=O)c1sc(=S)n(C)c1NC(=O)c1ccccc1Cl	-7	-10	-41	5	7
Cc1cc(C)cc(OCc2ccc(C(=O)N3N=C(C(F)F)CC3(O)C(F)F)o2)c1 (configuration not stated)	-1	-10	32	17	0
CC(=O)c1ccccc1OC(=O)COc1ccc([N+](=O)[O-])cc1	nt	nt	nt	nt	0
C/C(=N\NC(=O)c1cccc(N/N=C(\C)c2ccco2)c1)c1ccco1	3	-5	-41	84*	nt
SMILES	Bim-Mcl-1	14-3-3 Bad inh	Mcl1 Bid PPI	Mcl1-Noxa inh	MCL1 BIM primary
Cc1oc(/N=C/c2ccccc2O)c(C#N)c1C	-3	-7	-20	nt	9
CC(=O)OCCCNc1cc(Sc2ccc(C)cc2)c2nonc2c1[N+](=O)[O-]	0	0	-6	10	2
O=C(NC(NC(=S)Nc1ccccc1C(=O)O)C(Cl)(Cl)Cl)c1cccc([N+](=O)[O-])c1 (configuration not stated)	0	73*	13	20	5
CCC(=O)NCCn1c(C)cc2ccccc21	2	-4	-37	2	18
Cc1cc(C)nc(N/N=C/C2=C(N3CCOCC3)C(=C/c3ccccc3)/CC2)n1	-3	-1	-21	53*	10
COC1=CC(=O)C[C@@H](C)[C@]12Oc1c(Cl)c(OC)cc(OC)c1C2=O	nt	nt	nt	nt	6
S=c1[nH]c(-c2ccccc2)cn1/N=C/c1ccncc1	nt	1	-24	27	5
COC(=O)CCC(=O)OC1(C)C(=O)C2=CN(CCCCO)C(c3ccc(OC)cc3)=CC2=C(Br)C1=O (configuration not stated)	nt	nt	nt	nt	40*
CCOC(=O)c1c(NC(=O)Cc2ccccc2)sc2c1CCN(C)C2	nt	nt	nt	nt	-7
CCOC(=O)c1c(CSc2ccsc2)n(C)c2cc(Br)c(O)c(CN(C)C)c12	nt	2	-124	60*	13
N=c1c(C(=O)NCc2ccco2)cc2c(=O)n3ccccc3nc2n1Cc1ccc(Cl)cc1	8	nt	nt	nt	34
Cc1ccc(S(=O)(=O)NC2=C(N3CCN(c4ccccc4F)CC3)C(=O)c3ccccc3C2=O)cc1	-2	-17	-17	nt	15
O=C1N=c2ccc(Br)cc2=C1c1sc(=S)n(NS(=O)(=O)c2ccccc2)c1O	-1	43	52*	83*	38
CCOc1c(C)cc(-c2ncccc2O)cc1C	-5	75*!	0	0	-1
COc1ccc(C2=NOC(C(=O)Nc3c(C)n(C)n(-c4ccccc4)c3=O)C2)cc1 (configuration not stated)	0	3	-12	13	5
CCN(CC)CCn1nc2c3c(cccc3c1=O)-c1ccccc1-2	-1	5	-3	70*	6
COc1ccc(-n2c(SCc3ccc([N+](=O)[O-])cc3)nnc2-c2ccc(C)cc2)cc1	10	92*[fluorescence artefact?]	2	25	-8
NC(=O)CN1CCOCCOCCOCCOCCOCC1	0	1	-1	1	-3
COc1ccccc1N1C(=O)C(Cl)=C(Nc2ccccc2O)C1=O	2	-13	5	76*	nt
CN1C(=O)/C(=C/c2cc(N=Nc3ccccc3)ccc2O)SC1=S	-4	7	7	54*	7
COc1ccc(-n2nc(C(=O)NCC(=O)Nc3ccccn3)c3ccccc3c2=O)cc1Cl	-1	72*	32	-90	nt
COc1cc(OC)cc(C(=O)N2CCC(N3CCN(c4ccccc4OC)CC3)CC2)c1	-4	43	57*	14	-1
COc1ccc(/C=N/Nc2nc(C)cc(-c3ccccc3)n2)c(OC)c1	nt	nt	nt	nt	6
Cc1ccc(SC(C)C(=O)Nc2cccc(N(C)S(C)(=O)=O)c2)cc1 (configuration not stated)	0	75*	-4	15	0
COc1cc(CN2CCN(c3cccc(C)c3C)CC2)cc(OC)c1O	0	7	-22	15	0
Cc1cc(Br)ccc1SCC(=O)OCC(=O)NCc1ccco1	nt	19	-26	55*	31
CC(=O)Nc1sc(N/N=C\c2ccco2)nc1-c1cccs1	-5	-1	-74	74*	-22
